Tests used:
[1] = target: T1, hPUF_MT(R5:A_13R)(R5:A_13Y)2(R6:C_13Y)3; assay: EMSA; 13R about 10 times greater; conditions: label: Alexa680 at 5' and 3'; ssRNA
T1 chain: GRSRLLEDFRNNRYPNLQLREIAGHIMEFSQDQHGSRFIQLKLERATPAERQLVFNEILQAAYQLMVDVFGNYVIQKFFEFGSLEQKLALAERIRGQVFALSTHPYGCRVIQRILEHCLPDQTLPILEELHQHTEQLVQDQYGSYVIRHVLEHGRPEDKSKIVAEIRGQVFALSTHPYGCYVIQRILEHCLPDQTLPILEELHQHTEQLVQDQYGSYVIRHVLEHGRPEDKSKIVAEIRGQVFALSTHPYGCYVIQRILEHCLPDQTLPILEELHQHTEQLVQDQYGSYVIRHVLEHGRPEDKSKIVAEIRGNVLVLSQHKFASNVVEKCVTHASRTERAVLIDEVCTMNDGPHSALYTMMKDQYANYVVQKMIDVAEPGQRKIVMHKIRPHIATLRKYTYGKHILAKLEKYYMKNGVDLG

hPUF_MT(F856A) = hPUF_MT(F856A) (UniProt Q14671 SEQ:1-349, F856A); assay: EMSA; conditions: tags: MBP; label: Alexa680 at 5' and 3'; ssRNA
hPUF_MT(F865A) = hPUF_MT(F865A) (UniProt Q14671 SEQ:1-349, F865A); assay: EMSA; smaller contribution than F856; conditions: tags: MBP; label: Alexa680 at 5' and 3'; ssRNA

| Sequence | binding signal [1] | binding signal (hPUF_MT(F856A)) | binding signal (hPUF_MT(F865A)) |
| --- | --- | --- | --- |
| CCAGAAUUGCACACAUAUUCG | ~0.1 fold of 13R protein |  |  |
| CCAGAAUUGUAUAUAUUCG |  | ~0.1 fold of WT | ~0.1 fold of WT |
